Some of the results follow. The hit rate among all sequences tested is not known here.
Target: furin, P09958
Test: furin cleavage Z-score vs untreated control; higher = more cleavage, active = 3.5 or more, inactive = 1 or less, 8 variable residues between constant flanks
Experimental: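 Multiplexed peptide-cDNA fusion cleavage assay. 8-mer variable peptides flanked by constant Cys-Ala (N-term) and Ala-Gly-Asn-Ala-Ser-Ala-Ser-Ala (C-term) and conjugated to a cDNA oligonucleotide were bead-immobilised via the N-terminus. They were treated with purified furin at a 1:10 enzyme:substrate ratio in 50 mM HEPES pH 7.5, 1 mM CaCl2, 100 mM NaCl for 7.5, 15 or 30 min. Released cDNA was counted by next-generation sequencing, and log counts versus no-furin controls were lowess-adjusted and converted to robust Z-scores.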

Chain of furin, P09958 (P09958 whole entry): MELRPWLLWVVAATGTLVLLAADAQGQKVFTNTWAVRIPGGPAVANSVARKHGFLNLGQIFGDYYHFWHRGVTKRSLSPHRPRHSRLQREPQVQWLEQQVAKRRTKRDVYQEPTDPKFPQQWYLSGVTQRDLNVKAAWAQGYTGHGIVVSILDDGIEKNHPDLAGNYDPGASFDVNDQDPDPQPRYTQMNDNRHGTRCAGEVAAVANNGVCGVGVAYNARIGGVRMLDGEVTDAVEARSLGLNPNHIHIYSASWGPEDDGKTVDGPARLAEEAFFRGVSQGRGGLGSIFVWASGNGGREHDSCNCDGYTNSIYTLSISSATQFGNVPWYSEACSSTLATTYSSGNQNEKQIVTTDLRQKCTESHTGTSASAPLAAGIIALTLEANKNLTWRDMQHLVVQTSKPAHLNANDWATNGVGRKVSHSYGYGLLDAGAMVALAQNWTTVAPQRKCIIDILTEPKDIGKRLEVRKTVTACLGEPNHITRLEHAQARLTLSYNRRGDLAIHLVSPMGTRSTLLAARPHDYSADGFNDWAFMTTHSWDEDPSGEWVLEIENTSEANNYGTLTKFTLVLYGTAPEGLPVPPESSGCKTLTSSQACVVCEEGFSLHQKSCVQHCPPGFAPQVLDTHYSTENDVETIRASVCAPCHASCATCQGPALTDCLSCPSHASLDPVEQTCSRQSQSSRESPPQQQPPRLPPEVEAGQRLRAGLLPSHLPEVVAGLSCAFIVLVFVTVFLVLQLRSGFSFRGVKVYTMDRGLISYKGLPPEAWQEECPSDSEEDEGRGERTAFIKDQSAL

Sequence | furin cleavage Z-score (7.5 min) | furin cleavage Z-score (15 min) | furin cleavage Z-score (30 min)
CAMEEDSQHLAGNASASA [HC12] | 1.39 | -0.675 (inactive) | -1.53 (inactive)
CADLLVGSATAGNASASA [HC292] | -0.794 (inactive) | -0.376 (inactive) | -2.04 (inactive)
CAEVPCHRISAGNASASA [HC2384] | -0.484 (inactive) | 0.399 (inactive) | 0.761 (inactive)
CAKHQRAKRAAGNASASA [FS-1130] | 5.65 (active) | 4.42 (active) | 4.22 (active)
CASLGRAKRAAGNASASA [FS-1569] | 5.19 (active) | 5.19 (active) | 3.67 (active)
CARDQRSVLAAGNASASA [FS-2206] | -0.0379 (inactive) | -0.365 (inactive) | 2.37
CASWGRVWRAAGNASASA [FS-1420] | 0.424 (inactive) | -1.01 (inactive) | 0.706 (inactive)
CASLLSPRPIAGNASASA [HC736] | 0.821 (inactive) | -0.642 (inactive) | -0.193 (inactive)
CAAVRTKLKLAGNASASA [HC1635] | -0.516 (inactive) | 0.293 (inactive) | 1.05
CARRKRNVNTAGNASASA [FS-2068] | 9.71 (active) | 10.9 (active) | 8.02 (active)
CARRKKQVGTAGNASASA [FS-2450] | -0.127 (inactive) | 1.03 | 0.188 (inactive)
CARKKRIFNLAGNASASA [FS-2693] | 0.592 (inactive) | 0.839 (inactive) | 0.689 (inactive)
CARKKRNVNFAGNASASA [FS-3158] | 10.3 (active) | 10.5 (active) | 8.52 (active)
CARRKRKNKTAGNASASA [FS-1968] | 0.116 (inactive) | -2.04 (inactive) | -0.0117 (inactive)
CAMEECSQYLAGNASASA [HC1749] | 0.871 (inactive) | 2.54 | 0.195 (inactive)
CAPVVVGTTDAGNASASA [HC417] | -0.513 (inactive) | 0.318 (inactive) | -0.373 (inactive)
CAEVVTSVWVAGNASASA [HC2210] | -1.35 (inactive) | -0.635 (inactive) | 0.276 (inactive)
CARPRRDSAGAGNASASA [FS-2500] | 0.906 (inactive) | -0.366 (inactive) | 0.714 (inactive)
CARPRRDAAEAGNASASA [FS-2741] | 8.33 (active) | 11 (active) | 8.31 (active)
CARPRRDAEPAGNASASA [FS-1762] | 10.8 (active) | 12.9 (active) | 9.93 (active)
CARPRRDCVAAGNASASA [FS-2440] | 5.46 (active) | 5.89 (active) | 6.25 (active)
CARPRRLLQAAGNASASA [FS-2165] | -1.03 (inactive) | -0.941 (inactive) | -0.713 (inactive)
CATKPCSGSWAGNASASA [HC1854] | -0.725 (inactive) | -0.656 (inactive) | -1.12 (inactive)

Sequence | furin cleavage Z-score (7.5 min) | furin cleavage Z-score (15 min) | furin cleavage Z-score (30 min)
CAEVTTPCSGAGNASASA [HC1970] | 0.193 (inactive) | -0.206 (inactive) | -0.0766 (inactive)
CARRRRGAPEAGNASASA [FS-2297] | 6.8 (active) | 6.5 (active) | 6.23 (active)
CARRRRVVPEAGNASASA [FS-2082] | 1.92 | 5.11 (active) | 6.08 (active)
CARRRRGALRAGNASASA [FS-2787] | 3.24 | 5.07 (active) | 6.59 (active)
CARARREALRAGNASASA [FS-2326] | 7.37 (active) | 9.91 (active) | 7.3 (active)
CAVDVVCCSMAGNASASA [HC2110] | -1.67 (inactive) | -0.512 (inactive) | -0.588 (inactive)
CAWRNRKKKTAGNASASA [FS-575] | -0.592 (inactive) | -0.739 (inactive) | -1.25 (inactive)
CAGLVPRGSGAGNASASA [TR8] | -1.24 (inactive) | -1.44 (inactive) | -1.84 (inactive)
CAMEECSFHLAGNASASA [HC1727] | 2.23 | -1.03 (inactive) | 1.18
CASYSWTGALAGNASASA [HC1372] | -0.915 (inactive) | -0.282 (inactive) | 0.0526 (inactive)
CASGENLPYLAGNASASA [HC950] | -0.962 (inactive) | 0.134 (inactive) | -0.522 (inactive)
CAVGGVYLLPAGNASASA [HC176] | 1.19 | 0.0945 (inactive) | 0.538 (inactive)
CASFRRAFLIAGNASASA [FS-2322] | -1.89 (inactive) | -0.15 (inactive) | -1.34 (inactive)
CAEPDVAVLTAGNASASA [HC1243] | 0.073 (inactive) | 0.723 (inactive) | -1.2 (inactive)
CAKKRTVVLTAGNASASA [HC1325] | -0.725 (inactive) | -0.173 (inactive) | 0.000165 (inactive)
CARPRRILNTAGNASASA [FS-2441] | -2.76 (inactive) | 0.234 (inactive) | 0.846 (inactive)
CARKRRALLIAGNASASA [FS-3258] | 5.47 (active) | 5.56 (active) | 8.18 (active)
CARKFRSGLIAGNASASA [FS-2152] | -0.364 (inactive) | 0.099 (inactive) | -0.282 (inactive)
CARKRRNLETAGNASASA [FS-2700] | 7.71 (active) | 8.41 (active) | 8.69 (active)
CARQQRDEETAGNASASA [FS-2401] | -0.691 (inactive) | -0.187 (inactive) | -3.21 (inactive)
CARKRRAVLTAGNASASA [FS-2971] | 8.83 (active) | 12.7 (active) | 10.3 (active)
CARKRRANSLAGNASASA [FS-3194] | 6.54 (active) | 9.21 (active) | 5.81 (active)
CAINALSNSLAGNASASA [HC1382] | -0.629 (inactive) | -0.0116 (inactive) | 0.458 (inactive)

— the supplement of paper PMC3545927
